In the library only some 6.6% were active in any assay of this set; here they are far more common.
HT1080NT lethal – qHTS for induction of synthetic lethality in tumor cells producing 2HG: qHTS for the HT-1080-NT fibrosarcoma cell line; HT-1080-NT fibrosarcoma viability, CellTiter-Glo ATP luminescence, 48 h; Potency, µM (doses to about 46.1 µM), inactives show at the top dose activity, negative = less viability, actives largely listed as cytotoxic; 360,000 compounds, 1.6% hits;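 also: NT is the 2HG producing partner of a matched IDH1 knockdown line; 0% = DMSO-treated cells and -100% = media-only wells without cells; nearly all actives have a fitted effect of over 55% in size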
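Viability by CellTiter-Glo luminescence after 48 h compound exposure at 37C of HT-1080-NT cells (750/well, RPMI, 5% FBS). % activity scaled between DMSO wells and medium-only wells, then curve-fitted and categorized by curve class.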
TGFb inhibitor – qHTS for Inhibitors of TGF-b. 410,000 compounds, 1.2% hits. AID 588855, 2011. HepG2 CAGA-GFP TGF-b/SMAD3 reporter, GFP fluorescence, 18 h; TGF-beta stimulated, 500 pg/mL final. Potency, µM (series often up to 46.1 µM), for the others: top-dose activity, negative = inhibition, most hits filed as inhibitors; also: % is scaled to controls: 0 for no effect and ±100 for the full control effect; nearly all actives have a fitted effect of over 65% in size
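Inhibition of TGF-beta-driven CAGA-GFP reporter expression in HEPG2 cells is measured by cellular GFP fluorescence after 18 h stimulation with 500 pg/mL recombinant TGF-beta in 1% FBS medium at 37 degrees C.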
KB-3-1 cytotox – qHTS assay for MDR1-selective chemotherapeutics: Primary screen using the parental adenocarcinoma cell KB-3-1; KB-3-1 viability, CellTiter-Glo ATP luminescence, 72 h; Potency, µM (top dose mostly 46.1 µM), actives largely listed as cytotoxic; 400,000 compounds, 1.4% hits; also: % is scaled to controls: 0 for no effect and ±100 for the full control effect; nearly all actives have a fitted effect of over 60% in size
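KB-3-1 parental drug-naive adenocarcinoma cells in DMEM/10% FBS, incubated 72 h at 37 C with pin-transferred compounds across a concentration series. Viability by CellTiter-Glo luminescence; concentration-response curves fitted after normalization.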
HepG2 tox – qHTS for Inhibitors of TGF-b: Cytotox Counterscreen; HepG2 CAGA-GFP viability, ATP luminescence, 18 h; Potency, µM (highest dose often 46.1 µM), for inactives: at the top dose activity change, negative = cytotoxicity, actives largely listed as cytotoxic; 410,000 compounds, 0.76% hits; AID 588856, 2011
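HepG2 CAGA-GFP cells (1000/well, DMEM with 1% FBS) received compound, then TGF-beta at 500 pg/mL final, and were incubated 18 hours at 37 degrees C. Viability was read by CellTiter-Glo luminescence. Media-only wells were set as complete cell-killing and DMSO as no toxicity.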
HT1080 IDH1KD tx – qHTS for induction of synthetic lethality in tumor cells producing 2HG: qHTS for the HT-1080-IDH1KD cell line | HT-1080 IDH1 knockdown viability, ATP luminescence, 48 h | Potency, µM (top dose mostly 46.1 µM), without a hit: at the highest dose activity, negative = toxicity, most hits filed as cytotoxic | 360,000 compounds, 2% hits | AID 686971, 2013;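 also: 0% = DMSO wells and -100% = cell-free medium wells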
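Assay cells: HT-1080 with IDH1 knockdown, 750 per well, RPMI/5% FBS. Exposure: 48 h at 37 °C following 2 h pre-incubation. Read: CellTiter-Glo luminescence; fitted concentration-response, curve class assigned.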
KB-V1 MDR tox – qHTS assay for MDR1-selective chemotherapeutics: Primary screen using the drug-selected MDR subline cells KB-V1; 400,000 compounds, 3.4% hits; KB-V1 MDR cells viability, CellTiter-Glo, 72 h; AID 1347076, 2019; Potency, µM (doses to about 46.1 µM), usual class: cytotoxic; also: % is scaled to controls: 0 for no effect and ±100 for the full control effect; nearly all actives have a fitted effect of over 60% in size
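Cells of the MDR subline KB-V1 are plated, dosed with compound at multiple concentrations, and incubated 72 h at 37 degrees C; CellTiter-Glo is then added and luminescence read after 10 min.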
* marks the source's active call; other numbers are inactive results; i = inactive; ? = inconclusive; . = no result given; [ ] = another dose, or the depositor's remark. Calls follow the shape of the dose curve; as a rule, active = well fitted curve in the direction sought with a large enough effect; inconclusive = small, poorly fitted or top-dose-only effect, or another doubt; inactive = no such curve, though single readings can be large; an effect the other way counts as inactive or inconclusive. Potency is read from the fitted curve at half-maximal effect.

SMILES	HT1080NT lethal	TGFb inhibitor	KB-3-1 cytotox	HepG2 tox	HT1080 IDH1KD tx	KB-V1 MDR tox
COc1ccc(S(=O)(=O)Nc2cc3c(cc2NCc2ccccc2)n(C)c(=O)n3C)cc1	.	45%	i	-13%	.	i
O=C(Nc1ccc(N2CCOCC2)c(Cl)c1)c1ccc(F)cc1	4%	10%	i	0%	0%	15µM*
C[C@H](CO)N1C[C@H](C)[C@@H](CN(C)S(C)(=O)=O)Oc2ccc(NS(=O)(=O)c3ccccc3)cc2C1=O	8%	?	i	-1%	-6%	?
Cc1ccc(OCCCCCCN2CCNCC2)c(Br)c1	?	?	i	-21%	15µM*	i
Cc1cccc(C)c1NC(=O)c1oc2c(c1C)-c1nn(Cc3ccccc3)cc1CC2	.	0%	.	-27%	.	.
COn1c(SCc2cccc(Cl)c2)nc2ccccc2c1=O	-17%	-4%	?	-11%	-19%	16µM*
Cc1c(CN2CCC(CO)(Cc3cccc(C(F)(F)F)c3)CC2)c2ccccc2n1C	-13%	?	?	25µM*	?	?
Cc1ccc(Cl)cc1-n1nnc(-c2nc(-c3ccc4c(c3)OCO4)no2)c1C	.	0%	i	10%	.	i
COCCn1cnc2cc(C)c(C)cc21	4%	7%	i	3%	20%	i
CCOc1ccc(C2C(=O)N(C3CCCCCC3)CC(=O)N2CCc2ccc(Cl)cc2)cc1OC (configuration not stated)	.	5%	.	-3%	.	.
O=C(/C=C/c1ccco1)NC(=S)Nc1cccc([N+](=O)[O-])c1	21µM*	-3%	?	5%	13µM*	?
Cc1ccc(CNC(=O)c2ccc3c(c2)N(Cc2cccc(Cl)c2)C(=O)CS3)cc1	.	0%	i	-7%	.	i
COCc1nc2ccccc2n1Cc1ccc(C(C)(C)C)cc1	.	10µM*	i	-59%	.	i
CCOC(=O)c1ccc(N2C(=O)c3n[nH]c(-c4cccs4)c3C2c2ccc(CC)cc2)cc1 (configuration not stated)	.	0.89µM*	.	-89%	.	.
CCOC(=O)C1(CCOc2ccccc2)CCN(Cc2ccc(OC)c(O)c2)CC1	11%	-10%	i	-37%	0%	i
Cc1nc(CC(=O)Nc2cccc(C)c2C)cs1	.	-2%	.	-2%	.	.
Cc1nn(C)c(C)c1CN(C)S(=O)(=O)c1ccc2ccccc2c1	-13%	-23%	i	-39%	2µM*	?
Cc1nc(SC2CC(=O)N(c3cc(Cl)cc(Cl)c3)C2=O)nc2c1CCCC2 (configuration not stated)	-19%	?	i	-7%	-23%	i
CN(C)CCCNc1nccc(N2CCN(C)CC2)n1	.	-1%	i	-29%	.	i
CC1(C)Cc2ccccc2C(/C(=N\Nc2cccc(Cl)c2)C(N)=O)=N1	21µM*	?	?	-26%	21µM*	i
CC1CCCC(NC(=O)CSc2nnc(C(F)(F)F)n2C)C1C (configuration not stated)	2%[9.24 µM]	2%	i	0%	0%	i
CCCCC[C@H](C)N1C[C@H](COCc2ccccc2)Oc2cc(N3CC[C@@H](N(C)C)C3)ccc2S1(=O)=O	21µM*	.	?	.	16µM*	?
Cn1c(=O)n(C)c2cc(NS(=O)(=O)c3ccc4c(c3)CCCC4)ccc21	?	22%	18µM*	-24%	?	9.2µM*
CN(C)c1ccc(/C=C/c2c([N+](=O)[O-])c(=O)n(C)c(=O)n2C)cc1	-3%	0%	i	-21%	-1%	i
CCOc1ccc(N)c(SSc2cc(OCC)ccc2N)c1	?	6.3µM*	i	10µM*	?	i
SMILES	HT1080NT lethal	TGFb inhibitor	KB-3-1 cytotox	HepG2 tox	HT1080 IDH1KD tx	KB-V1 MDR tox
CCCCCCSc1nsc(NC(=O)CC(C)C)n1	?	?	i	-20%	15µM*	i
COc1ccccc1C(=O)Nc1c(C(=O)N(CCN(C)C)Cc2ccco2)oc2ccccc12	-3%	?	i	-103%	?	i
Cc1ccc(NC(=O)CC2Nc3ccccc3NC2=O)cc1Cl (configuration not stated)	21µM*	?	?	-47%	21µM*	i
Cc1cccc(C(=O)NNC2=C(C(=O)C(F)(F)F)CCC2)c1O	21µM*	?	?	-44%	21µM*	i
Cc1ccc2c(c1)CCCN2C(=O)c1ccoc1C	22µM*	18%	i	-3%	?	?
CC(=O)N1CCC(N(Cc2ccc(C)o2)C(=O)Nc2cccc(C(F)(F)F)c2)CC1	.	0%	i	-23%	.	?
CCc1nc(-c2ccc(OC)c(OC)c2)cc2cc(OC)c(OC)cc12	3%	-1%	i	5%	2%	?
CN(C(=O)c1cc2c(=O)oc3ccccc3c2s1)c1ccc(F)cc1	.	-11%	i	-2%	.	i
Cc1cc(C)cc(NC(=O)CSc2nc3c([nH]c4ccccc43)c(=O)n2-c2ccc(F)cc2)c1	.	?	i	-48%	.	?
Cc1ccc(SCc2[nH]nc3c2C2(C(=O)N(C)c4ccccc42)C(C#N)=C(N)O3)cc1 (configuration not stated)	15µM*	-22%	i	14%	?	i
CCOC(=O)Nc1ccc2c(c1)ncn2C1CCCCC1	-23%	-11%	i	-21%	-1%	18µM*
CN1CCN(S(=O)(=O)c2ccc(NC(=O)c3ccccc3Cl)cc2)CC1	-4%	-8%	i	-17%	0%	i
CCCCOc1ccc(C(=O)NCCc2csc3nc(-c4ccccc4F)nn23)cc1	.	-7%	i	-16%	.	i
